Compounds with a hit are over-represented: about 2.4% of the library has one in this group of screens.
PTAP TSG101 blk = blocks PTAP/TSG101 interaction to inhibit HIV-1 budding; 340,000 tested, under 10 active; Fluorescence polarization, FITC-PTAP peptide / Tsg101 binding; AID 493005; Potency, µM (highest dose often 115 µM), for inactives: at the top dose activity change, negative = inhibition, hits mostly inhibitors; active = well fitted inhibition curve with a large enough effect in the main read-out, with a control signal flat, not every such curve was filed as active; inconclusive = small, poorly fitted or top-dose-only effect, or effect the other way, or a change in a side signal; inactive = no such curve, though single readings can be large or run the other way; also: % of control where 0% means no effect
Target sequence (Q99816 whole entry, looked up): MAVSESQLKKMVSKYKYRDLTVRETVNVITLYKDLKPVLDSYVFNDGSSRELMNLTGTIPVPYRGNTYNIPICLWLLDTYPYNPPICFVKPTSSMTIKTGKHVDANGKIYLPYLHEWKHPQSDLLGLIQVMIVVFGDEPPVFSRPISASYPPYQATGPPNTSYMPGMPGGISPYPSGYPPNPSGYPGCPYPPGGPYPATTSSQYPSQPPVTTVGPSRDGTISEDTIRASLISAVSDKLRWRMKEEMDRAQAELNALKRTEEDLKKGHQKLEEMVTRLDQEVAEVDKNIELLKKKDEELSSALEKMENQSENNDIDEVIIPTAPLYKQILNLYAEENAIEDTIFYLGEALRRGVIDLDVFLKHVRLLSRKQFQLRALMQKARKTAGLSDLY
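FP read-out: FITC-PTAP peptide, 50 nM final, binding Tsg101 binding domain, 10 uM final; 20 min, r.t.; 10 mM HEPES pH 7.5, 0.15 M NaCl, 0.01% Tween 20, 3 mM EDTA, 0.1 mM TCEP.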
Rango complex inh = Rango-importin beta binding inhibition. Potency, µM (highest dose often 92.2 µM), without a hit: at the highest dose inhibition of complex formation. actives 0.031% (n = 340,000). Q14974. Rango CFP/YFP FRET sensor + importin beta, 45 min;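 also: 0% = DMSO wells and 100% = buffer wells lacking importin beta; nearly all actives have a fitted effect of over 15% in size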
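FRET biosensor (snurportin 1 IBB flanked by EYFP and cerulean), 50 nM, with compound 5 min, then 0.125 microM importin beta in PBS, 1 mM DTT, 0.02% Tween-20, 0.1% BSA. CFP/YFP ratio read after 45 min at room temperature; pre-read flags interference.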
ALOX12 inh = ALOX12 (human) lipoxygenase inhibition | P18054 | purified 12hLO, xylenol orange hydroperoxide absorbance | Potency, µM (doses to about 108 µM), for the others: top-dose activity change, negative = inhibition, usual class: inhibitors | actives 1.1% (n = 580,000); active = well fitted curve in the direction sought with a large enough effect; inconclusive = small, poorly fitted or top-dose-only effect, or another doubt; inactive = no such curve, though single readings can be large; an effect the other way counts as inactive or inconclusive; also: % is scaled to controls: 0 for no effect and ±100 for the full control effect
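Hydroperoxide product was detected by ferrous iron/xylenol orange as the 573 to 405 nm absorbance ratio. Arachidonic acid at 40 uM (final) was turned over for 30 min at room temperature by 150 nM human 12hLO, pH 7.0 Hepes buffer, after 15 min compound preincubation.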
Rango release inh = inhibition of RanGTP-driven Rango-importin beta dissociation | AID 540253 | actives 0.071% (n = 340,000) | Potency, µM (highest dose often 46.1 µM), for the others: at the top dose activity change, negative = inhibition | Biochemical FRET Rango-importin beta, RanGTP-induced dissociation | O95149+P62826; also: % of control where 0% means no effect; nearly all actives have a fitted effect of over 45% in size
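Recombinant Rango FRET biosensor (EYFP–snurportin 1 IBB–cerulean CFP10) at 0.1 uM premixed with 0.25 uM importin beta in PBS, 1 mM DTT, 0.02% Tween-20, 0.1% BSA. Compound added 5 min; RanGTP-RCC1 (0.6 uM Ran, 2 mM GTP, 0.2 uM RCC1) then triggers release, read at 45 min.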
TDP1 block = blocks human tyrosyl-DNA phosphodiesterase 1 | AID 485290 | recombinant TDP1, AlphaScreen DNA substrate cleavage | actives 0.28% (n = 350,000) | Potency, µM (series often up to 130 µM), for inactives: at the highest dose activity change, negative = inhibition, hits mostly inhibitors; active = well fitted curve in the direction sought with a large enough effect; inconclusive = small, poorly fitted or top-dose-only effect, or another doubt; inactive = no such curve, though single readings can be large; an effect the other way counts as inactive or inconclusive; also: % is scaled to controls: 0 for no effect and ±100 for the full control effect; nearly all actives have a fitted effect of over 40% in size
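Tdp1 1 nM final; 15 min RT w/ cpd; substrate 15 nM, 5 min; beads 10 ug/ml, 10 min; AlphaScreen read. Neg ctrl: no enzyme.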
ClpP mod = qHTS Assay for Activators of ClpP; Potency, µM (titrated, usually from 57.5 µM), for the others: at the highest dose activity change, negative = active; purified B. subtilis ClpP, FRET peptide cleavage, 20 min; AID 651965, 2013; ATP-dependent Clp protease proteolytic subunit (Bacillus subtilis (strain 168)), P80244; actives 1.9% (n = 340,000); active = well fitted falling curve with a large enough effect; inconclusive = small, poorly fitted or top-dose-only effect; inactive = no such curve, though single readings can be large or run the other way; also: the source files actives as falling curves though it sought activators and does not explain the sign; nearly all actives have a fitted effect of over 65% in size
Target sequence (P80244 whole entry, looked up): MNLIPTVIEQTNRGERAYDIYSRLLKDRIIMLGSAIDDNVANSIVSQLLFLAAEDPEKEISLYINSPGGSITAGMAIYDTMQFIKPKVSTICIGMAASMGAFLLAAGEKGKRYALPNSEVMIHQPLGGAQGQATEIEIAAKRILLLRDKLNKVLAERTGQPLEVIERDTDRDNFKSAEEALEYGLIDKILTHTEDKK
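Purified B. subtilis ClpP, 10 microg/mL final in Tris/HCl pH8 with KCl, BSA, glycerol and Tween-20, cleaved an Abz/nitrotyrosine-quenched decapeptide. Fluorescence (ex 320, em 430) was read at 0 and 20 min at room temperature. Delta was normalized to 5.8 microM ADEP and DMSO/no-enzyme controls.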
* = called active by the depositor; i = inactive; u = inconclusive; x = no result shown; [ ] = remark or other dose. Unless noted, calls follow the shape of the full dose curve. Potency is read from the fitted curve at half-maximal effect.

SMILES	PTAP TSG101 blk	Rango complex inh	ALOX12 inh	Rango release inh	TDP1 block	ClpP mod
Cc1cc(NCCCN2CCOCC2)n2nc(C)c(-c3ccccc3)c2n1	-2.1%	-0.9%	-21.0%	36.7%	1.0%	-13.2%
O=C(NCc1ccccn1)c1cc(-c2cccs2)nc2ccccc12	x	x	-40.1%	x	x	x
COc1ccccc1CNC(=O)c1cc2cccc3c2n1CC(C)S3 (stereo unspecified)	x	x	-26.9%	x	2.8%	31.6µM*
CC(C)CCN1CCC(N2CCN(C(=O)c3ccccc3F)CC2)C1=O (stereo unspecified)	x	x	41.3%	x	x	x
O=C(c1ccc2c(c1)OCO2)N1CCC(c2nc3c(nnn3Cc3cccc(Cl)c3)c(=O)[nH]2)CC1	x	x	12.6µM*	x	x	x
CC1=C([N+](=O)[O-])C(c2ccc(O)c(O)c2)NC(=O)N1 (stereo unspecified)	0.8%	-5.0%	28.2µM*	-4.4%	x	0.3%
ONC(=Nc1ccc(Cl)cc1)c1ccc(Cl)cc1	1.7%	1.9%	u	-11.9%	9.5%	-1.6%
CCc1nc2c(c(-c3ccc(Cl)cc3)n1)CCN(Cc1cccn1C)CC2	x	x	-7.9%	x	x	x
CN1C(=O)CCCCC1C(=O)NCc1ccc(F)cc1 (stereo unspecified)	x	x	13.7%	x	x	x
CN(CCc1ccccn1)C(=O)CCC[C@@H]1[C@H]2CCCN3CCC[C@@H](CN1C)[C@@H]23	x	x	60.1%	x	x	x
Cc1cccc(C)c1Nc1c(-c2ccsc2)nc2ccc(Cl)cn12	x	x	-24.5%	x	-2.7%	-19.2%
Cc1c(C(=O)Nc2cccc(Cl)c2)oc2ccc(S(=O)(=O)N(C)C3CCCCC3)cc12	x	x	-29.3%	x	7.8%	20µM*
Cc1cccc(N=C2NC(=O)/C(=C/C=C/c3ccco3)S2)c1	-0.8%	u	44.7µM*	-28.7%	3.4%	-2.8%
O=C(OCC12CC3CC(CC(C3)C1)C2)c1ccc(NCc2cc(O)ccc2O)cc1	0.3%	-0.1%	15.8µM*	1.5%	x	-3.3%
O=C(N[C@H]1CCN2C(=O)c3cc(Br)ccc3NC(=O)[C@@H]2C1)c1ccco1	x	x	-8.1%[176 µM]	x	x	x
Cc1c(C(=O)OC2CCCCC2)sc2nc[nH]c(=O)c12	-5.2%	-3.2%	6.4%	-14.9%	3.3%	28.2µM*
COc1ccc(NC(=S)Nc2ccc3nsnc3c2)cc1	-8.7%	6.7%	7.94µM*	u	0.0%	3.0%
COc1cc(CNC(=O)c2cc(C)nc3ccc(C)cc23)cc(OC)c1OC	x	x	4.3%	x	x	x
Cc1ccc(C)c(N(C)S(=O)(=O)c2ccc3oc(=O)ccc3c2)c1	x	x	5.8%	x	x	x
COc1ccc(C2=Nc3ccccc3N(C(=O)c3ccc(C)cc3)C2C(=O)Nc2c(C)cccc2C)cc1 (stereo unspecified)	x	x	0.794µM*	x	x	4.7%
O=C(O)CCC(NC(=O)c1cncc(O)c1)C(=O)O (stereo unspecified)	-6.9%	3.1%	u	15.3%	2.2%	25.1µM*
CNc1oc(-c2ccc(OCc3ccccc3)cc2)nc1C#N	-2.2%	0.8%	-23.0%	0.4%	9.4%	35.5µM*
CCCCn1c(N)c(N(CCOC)C(=O)c2cc(-c3ccc(C)cc3)nc3ccccc23)c(=O)[nH]c1=O	-12.1%	1.7%	-13.4%	-13.3%	3.1%	u
COc1cccc(CNc2nc3nc(C)cc(C)n3n2)c1	-11.6%	-1.9%	0.0%	1.7%	4.2%	20µM*
CN1C(=O)c2cccc(NC(=O)C3CCCCC3)c2C1=O	0.0%	u	11.6%[57.4 µM]	18.0%	-1.0%	5.0%
SMILES	PTAP TSG101 blk	Rango complex inh	ALOX12 inh	Rango release inh	TDP1 block	ClpP mod
COc1cc(/C=C/c2nc3ccccc3s2)cc(OC)c1O	0.7%	u	u	u	-2.3%	-3.0%
CC(=O)Nc1ccc(Sc2ccccc2C(=O)Nc2ccc(F)cc2)cn1	0.2%	-0.5%	-18.1%	-2.6%	2.9%	x
CC1CC(C)CN(c2oc(-c3ccccc3Cl)nc2C#N)C1 (stereo unspecified)	-7.9%	10.5%	8.5%[57.4 µM]	29.4%	11.4%	11.2µM*
C[C@@H](NC(=O)Nc1ccc(Cl)cc1)c1onc(-c2ccc(F)cc2)c1C(=O)O	x	x	-12.0%[176 µM]	x	x	x
Cc1cc(C)cc(NC(=O)NCC2CCOCC2)c1	x	x	29.8%	x	x	x
COc1ccc(-c2nc(-c3cccc(C)c3)no2)cc1OC	-2.9%	-0.3%	19.5%	0.2%	-5.4%[56.1 µM]	25.1µM*
O=C(NCc1ccccn1)c1cc(-c2ccc(Br)cc2)nc2ccccc12	-0.6%	-0.4%	-6.8%	1.4%	3.2%	u
CC(C)Oc1cccc(C(=O)NC(=S)Nc2ccc3c4c(cccc24)CC3)c1	4.3%	3.6%	17.8µM*	0.3%	11.5%	-1.6%
CCNC(=S)N(Cc1ccco1)Cc1cc2cc3c(cc2[nH]c1=O)OCCO3	1.3%	-0.8%	-0.5%	13.6%	2.7%	28.2µM*
CC(CCc1ccccc1)NC(=O)c1nc(Cc2c[nH]c3ccccc23)no1 (stereo unspecified)	x	x	38.8%	x	x	x
Cc1ccc(N2CC(C)N(C(=O)c3ccc(-n4cnnn4)cc3)CC2=O)cc1 (stereo unspecified)	x	x	30.3%	x	x	x
O=S(=O)(NCCN1CCOCC1)c1ccc(F)c(Cl)c1	-7.5%	2.6%	20µM*	-3.4%	x	x
CCC(C)N1CNc2c(c(=O)[nH]c(=O)n2-c2ccc(Cl)cc2)C1 (stereo unspecified)	x	x	-11.1%	x	x	x
O=C(OCc1ccccc1)N1CCC2(CC1)C(=O)NN=C2c1ccncc1	x	x	57.6%	x	x	x
CC(OC(=O)c1nn(C)c(=O)c2ccccc12)C(=O)c1ccc(C(C)(C)C)cc1 (stereo unspecified)	x	x	32.5%	x	x	x
COc1cc(C2Nc3ccccc3C(=O)N2Cc2ccco2)cc(OC)c1OC (stereo unspecified)	x	x	x	x	3.1%	3.9%
Cn1c(=O)c2c(-c3ccc(Cl)cc3)n(CCc3ccccc3)cc2n(C)c1=O	x	x	u	x	13.6%	4.0%
CC(=O)Nc1cc(C(=O)c2ccccc2)ccc1N1CCOCC1	-12.9%	-3.5%	-3.1%	5.4%	2.8%	35.5µM*
Cc1nnc([C@H]2CCN(C(=O)c3ccccc3)C2)o1	x	x	27.8%[176 µM]	x	x	x
CCN(CC)CCNC(=O)c1ccc2c(c1)NC(=O)C(CS(=O)(=O)Cc1ccc(F)cc1Cl)N2 (stereo unspecified)	x	x	100.6%	x	7.0%	28.2µM*
CCN(CC)S(=O)(=O)c1ccc2nc(CCl)[nH]c2c1	0.6%	5.2%	10.7%	0.5%	4.7%	14.1µM*
CCOc1ccc(CCNC(=O)c2[nH]c3cc(OC)ccc3c2Sc2ccccc2)cc1OCC	x	x	-10.7%	x	8.6%	22.4µM*
Cc1ccc(NC2=NC(c3ccco3)n3c(nc(C)cc3=O)N2)cc1 (stereo unspecified)	x	x	-2.3%	x	x	x

Bioassay records as filed in PubChem.
